These results are taken from ChEMBL document CHEMBL4513216, “Probing the Open Global Health Chemical Diversity Library for Multistage-Active Starting Points for Next-Generation Antimalarials” (ACS Infect Dis, 2020).

In all, about 69,000 compounds went through this assay and about 8,600 (12%) showed an effect of 50% or more. The entries come from a sample that favours strong results as a whole.

This assay relates to Plasmodium berghei. The assay is described as follows: Screen against P. berghei liver stage (PbLuc), transformed with Luciferase, at 10uM. It is filed as functional, HepG2. As to conditions: tested at 10 uM.
Consider `Cc1noc(NC(=O)c2cccc(Br)c2)n1`, for which the INHIBITION was found to be 88.2%.

With `CCN1CC[C@@]2(C(=O)N(C)C)CCN(C(=O)Cc3ccccc3)CC[C@@H]12`, the INHIBITION was determined as 11.2%.

For `COCc1nn(C(C)C)c2c1CCN(Cc1cccs1)C2`, the INHIBITION is on record as 23.5%.

`O=C(CCNc1ncccn1)N1CCN(c2nccs2)CC1`: the INHIBITION was found to be 45.7%.

With `O=C1NC2(CCN(c3ncccn3)CC2)CC1c1cccnc1` (centres undefined), the INHIBITION is on record as 17.1%.

For the compound `Cc1cc(CN[C@@H](C)C(N)=O)c(C)s1`, the INHIBITION was 16.3%.

Turning to `CCS(=O)(=O)N1CCC2(CCC(N3CCCC3)c3ccccc32)CC1` (centres undefined), the INHIBITION was 23.1%.

On to `COc1cc(N2CCC3(CC2)CN(CCO)c2ccccc23)ncn1`, for which the INHIBITION was 93.1%.

As to `CCC(=O)N1C[C@@H](C(=O)NC)[C@H](c2ccnc(N3CCCC3)n2)C1`, the INHIBITION worked out at 1.93%.

With `CCN1CCCC12CCN(C(=O)c1ccsc1)CC2`, the INHIBITION was 36.9%.

In the case of `c1cnc(N2CCC3(CCCN(Cc4ccncc4)C3)CC2)nc1`, the INHIBITION worked out at 82.3%.

Take `CCNC(=O)N1CCC(Cc2cccc(C(N)=O)c2)C1` (centres undefined): the INHIBITION came to 10.7%.

On to `Cc1ccc(N2CCC3(CCN(C(=O)c4ccoc4)CC3)CC2)nn1`, for which the INHIBITION was -0.27%.

For the compound `CC(C)c1cc2c(s1)NC(c1ccccc1)NC2=O` (centres undefined), the INHIBITION was determined as 9.63%.

Regarding `CNc1cc(C2CN(Cc3coc(C)n3)CCO2)nc(C)n1` (centres undefined), the INHIBITION is -3.31%.

With `O=C(Nc1cnccn1)[C@@H]1COC[C@H]2CN(C3CCC3)C[C@H]21`, the INHIBITION worked out at 24.9%.

Turning to `CN(Cc1ccccc1)C(=O)CCNS(=O)(=O)c1cccnc1`, the INHIBITION turned out to be -17.6%.

Take `Cc1ccc(CN2CCC3(CC(C(=O)NC4CCC4)=NO3)C2)o1` (centres undefined): the INHIBITION is 56.7%.

For the compound `Cc1cc(C)cc(OCCC(=O)N2CCOCC2c2ncon2)c1` (centres undefined), the INHIBITION came out at 50.4%.

As for `CN(C)C(=O)COC1COC2(CCN(c3cccc(F)c3)CC2)C1` (centres undefined), the INHIBITION stood at 42.7%.

For `O=C(NCCN1CCOCC1)NCc1ncc(-c2ccccc2)o1`, the INHIBITION was 2.37%.

`Cn1nc(C2CCCN(Cc3cccs3)C2)c2nccnc21` (centres undefined): the INHIBITION turned out to be -0.902%.

Regarding `CC(C)N1CCC(Cc2cncc(-c3ccccc3C(=O)O)n2)C1` (centres undefined), the INHIBITION is recorded as 15.9%.

With `CCc1csc(CNC2CCN(c3ccc(C)cc3)CC2)n1`, the INHIBITION is listed as 1.94%.

On to `CC(C)c1noc(C(C)S(=O)(=O)CC(=O)N2CCCC2)n1` (centres undefined), for which the INHIBITION is on record as 37.9%.

In the case of `CCc1nnc2n1CCN(C(=O)c1cc3ccccc3[nH]1)C2`, the INHIBITION was 18.2%.

For the compound `Cc1ccc(CN(CCN(C)C)C(=O)Nc2ccc(C)c(C#N)c2)s1`, the INHIBITION stood at 60%.

As to `Cc1cc(C(=O)N2CCCC2)ccc1NCC(=O)N1CCCCC1C` (centres undefined), the INHIBITION was 37.3%.

Take `Cc1ccc(C(=O)NCc2ccc(N(C)C)cc2)cn1`: the INHIBITION stood at 32%.

Take `Cc1nc(CN2CCN(C(=O)CCC(=O)c3ccccc3)CC2)no1`: the INHIBITION came to -36.4%.

On to `Cn1nc(Cn2ccnc2)c2c1CN(C(=O)c1ccoc1)C2`, for which the INHIBITION is 47.4%.

Take `O=C(c1cc2cccc(F)c2[nH]1)N1C[C@@H](O)[C@H](N2CCOCC2)C1`: the INHIBITION came to -9.08%.

Consider `CS(=O)(=O)N1CC2(CCN(C3CCCCC3)C2)Cc2ccccc21` (centres undefined), for which the INHIBITION is given as 40.8%.

Regarding `CCc1oc(C(=O)NC(C)c2ncn[nH]2)cc1CN1CCCC1` (centres undefined), the INHIBITION came to 7.24%.

As to `CN1CC(=O)N(c2cccc(F)c2)CC12CCN(Cc1ccsc1)C2` (centres undefined), the INHIBITION is recorded as 23.6%.

Consider `Cc1cnn(CC2CN(Cc3csc(C4CCCC4)n3)CCO2)c1` (centres undefined), for which the INHIBITION was found to be -6.44%.

As to `COc1ccc(OCC(=O)NS(=O)(=O)c2ccc(Cl)s2)cc1`, the INHIBITION is 17.7%.

Take `Cc1nc(NCC2CC2)nc2c1COCC21CCN(C(=O)NC(C)C)C1` (centres undefined): the INHIBITION is on record as 29.9%.

Take `Cc1nc2c(c(NCc3nc4ccccc4s3)n1)CCNCC2`: the INHIBITION turned out to be 75.8%.

For the compound `Cc1cccc(CN2CC[C@H]3C[C@@H](C)O[C@@H]3C2)n1`, the INHIBITION was determined as 76.5%.

For `O=C([C@H]1C[C@H]2OCC[C@H]2N(C(=O)c2ccccn2)C1)N1CCCCO1`, the INHIBITION is recorded as 22.2%.

As for `OCC1N(Cc2ccc(F)cc2)C2CCC1(O)CC2` (centres undefined), the INHIBITION is 39.6%.

Consider `CCS(=O)(=O)N1C[C@H]2CN(Cc3ccc(OC)cc3)C(=O)[C@H]2C1`, for which the INHIBITION is -12.2%.

`CCC1=NC(SCC(=O)c2ccc(OC)cc2)c2cc(CC)sc2N1` (centres undefined): the INHIBITION was 36.6%.

Take `CCc1nc2c(c(NC3CC3)n1)CCN(C(=O)Cc1nonc1C)CC2`: the INHIBITION was determined as 19.5%.

With `CNC(=O)c1ccccc1NCc1ncnn1C`, the INHIBITION amounted to 20%.

For the compound `COc1nc2c(cc1C(=O)N1CCCOC(Cn3cccn3)C1)CCC2` (centres undefined), the INHIBITION was found to be 59.1%.

With `Cc1nccn1CCC(=O)N1CCCN(CCCc2ccccc2)CC1`, the INHIBITION is on record as 51.5%.

Consider `CCN1CCN(C(=O)c2ccc(Cn3ccccc3=O)o2)CC1`, for which the INHIBITION is 39.6%.

As for `CC(C)NC1CCc2[nH]c(=O)ccc2C1` (centres undefined), the INHIBITION is listed as 86.2%.

With `O=C(Cc1ccc2c(c1)CCC2)N1CCCC1Cn1cccn1` (centres undefined), the INHIBITION stood at 2.79%.

Regarding `Cc1ccc(-c2nc(CNCC3CN(C)CCO3)co2)c(C)c1` (centres undefined), the INHIBITION is listed as 7.12%.

With `CCc1cc(CN2CCCCC2c2ccc(F)cc2)on1` (centres undefined), the INHIBITION stood at 65.7%.

As to `NC(=O)C1CN(Cc2c(O)ccc3oc4c(c23)CCCC4)CCO1` (centres undefined), the INHIBITION was -66.7%.
